Assay results as given in PubChem BioAssay AID434989 (The Scripps Research Institute Molecular Screening Center, 2010).
About 1,400 (0.42%) of roughly 330,000 compounds were called active.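 How the source made its calls: active means inhibition above its plate's threshold, mean inhibition of all tested compounds on the plate plus 3 SD (cut at about 37% in these data); inactive means the rest.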 The list comes from a sample in which actives are over-represented; it also holds similar structures and randomly drawn compounds.

biological target: Orexin/Hypocretin receptor type 1 (Homo sapiens) (UniProt O43613); assay: OX1R (HCRTR1) antagonists, primary screen, fluorescence, CHO/OX1R cells, Fluo-8 calcium, orexin A (AID 434989); conditions: Fluo-8 calcium fluorescence, at 5 µM, hits give high values;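 further: 0% = orexin A challenge wells and 100% = SB-334867-A antagonist wells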
Sequence (O43613 whole entry, looked up): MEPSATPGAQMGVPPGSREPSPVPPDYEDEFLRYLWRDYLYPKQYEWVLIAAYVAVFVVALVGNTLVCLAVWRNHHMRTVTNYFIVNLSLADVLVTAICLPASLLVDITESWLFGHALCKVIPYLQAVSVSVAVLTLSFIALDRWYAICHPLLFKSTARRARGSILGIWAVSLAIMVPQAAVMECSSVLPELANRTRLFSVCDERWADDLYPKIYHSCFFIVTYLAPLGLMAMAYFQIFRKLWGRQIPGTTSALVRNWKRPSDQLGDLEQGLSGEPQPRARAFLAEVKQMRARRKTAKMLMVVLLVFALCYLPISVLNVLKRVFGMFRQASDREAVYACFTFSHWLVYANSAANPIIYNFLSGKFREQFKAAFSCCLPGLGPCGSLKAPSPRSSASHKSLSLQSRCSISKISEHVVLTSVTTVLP

Structure (SMILES)	inhibition
CCN(C[C@H]1N[C@@](CC)(C(=O)OC)[C@H]2C(=O)N(Cc3ccccc3)C(=O)[C@@H]12)S(=O)(=O)c1ccccc1	-23.9% (inactive)
CC(C#N)OC(=O)c1cccnc1SCC(=O)Nc1ccc2c(c1)OCO2 (stereo not given)	-1.89% (inactive)
Fc1ccccc1/C=N/n1c(-c2cccnc2)n[nH]c1=S	-5.34% (inactive)
C#CCOCCOCCOCCNc1nc(N2CCN(C(=O)[C@H](CO)n3cc([C@@H](N)C(C)C)nn3)CC2)nc(N2CCN(C(=O)[C@H](CCC(=O)O)n3cc([C@@H](N)[C@H](C)CC)nn3)CC2)n1	0.47% (inactive)
N#Cc1nc(-c2cccc3ccccc23)oc1N	56% (active)
CCOC(=O)/C=c1\s/c(=C\c2ccc(C#N)cc2)c(=O)n1CC(=O)Nc1cccc(C)c1C	1.96% (inactive)
Cc1ccc(-n2[nH]c(C)c(/C=N/NC(=O)c3cccc([N+](=O)[O-])c3)c2=O)cc1C	7.53% (inactive)
O=C(CN1C(=O)NC2(CCOc3ccccc32)C1=O)Nc1cccc([N+](=O)[O-])c1 (stereo not given)	-4.96% (inactive)
COc1cccc(-c2sc3ccc(OC)cc3c2-c2ccc(OCCN3CCCCC3)cc2)c1	29.6% (inactive)
O=C(NC(Cc1c[nH]c2ccccc12)C(=O)N/N=C/c1ccc(Br)cc1)c1cccs1 (stereo not given)	52.5% (active)
CC(=O)Nc1ccc(/C=N/NC(=O)c2cccs2)cc1	18.2% (inactive)
CCCCn1c(N)c(N(CCOC)C(=O)c2cccc(OCc3ccccc3)c2)c(=O)[nH]c1=O	-25.9% (inactive)
CCCCCCCCCCOC(=O)Cn1c(COc2ccc(C)cc2)[n+](C)c2ccccc21	51.1% (active)
COc1ccc(S(=O)(=O)Nc2cccc3c2O[C@H](CN(C)S(=O)(=O)c2ccc(OC)cc2)[C@@H](C)CN([C@H](C)CO)C3=O)cc1	-20.8% (inactive)
O=C(Nc1ccc(C(=O)N2CCCCC2)cc1)c1cccc([N+](=O)[O-])c1	1.86% (inactive)
Cc1noc(C)c1NC(=O)Nc1cccc2c1O[C@H](CN(C)C(=O)Nc1ccccc1)[C@@H](C)CN([C@H](C)CO)C2=O	1.33% (inactive)
CCOC(=O)N1CCN(C(=O)C2CCN(S(=O)(=O)c3cc(Cl)ccc3OCC)CC2)CC1	-21.5% (inactive)
c1ccc2c(c1)OCC(CNc1ncnc3nc[nH]c13)O2 (stereo not given)	90.5% (active)
CCn1nnc2cc(C(=O)Nc3ccc(C(=O)OC(C)C)cc3)ccc21	-14.8% (inactive)
Cc1ccccc1S(=O)(=O)N1[C@@H](c2cccc(Cl)c2)C(C(=O)O)=CC[C@H]1c1ccc(Cl)cc1	52.1% (active)

Structure (SMILES)	inhibition
O=C(N[C@H]1C/C=C\C(c2cccc(F)c2)N(Cc2ccccc2)C(=O)C1)OCC1c2ccccc2-c2ccccc21 (stereo not given in full)	4.42% (inactive)
CC(C)N(C(=O)[C@H]1C[C@H](CC(=O)NCCC2=CCCCC2)C(=O)N2CCc3c([nH]c4cc(CCC(=O)N(C)C)ccc34)[C@]12C)C(C)C	-35.9% (inactive)
N#CC(=C1SC=CS1)c1nc(-c2ccccc2)cs1	89.5% (active)
CCCCCCCCCCOC(=O)Cn1c(COc2cccc(OC)c2)[n+](C)c2ccccc21	41.4% (active)
CCOc1ccccc1Nc1ccc2nonc2c1[N+](=O)[O-]	-9.48% (inactive)
CC(C)(C)c1ccc(/C=C/C(=O)Nc2ncccn2)cc1	-7.7% (inactive)
O=C(CN1C(=O)NC2(CCCCC2)C1=O)NCCc1c[nH]c2ccccc12	-22.5% (inactive)
COc1ccc(-c2sc3ccc(OC)cc3c2C#Cc2ccccn2)cc1	-20.1% (inactive)
Cc1cccc(NS(=O)(=O)c2ccc(C)c(C(=O)NCc3cccnc3)c2)c1	-9.11% (inactive)
COc1ccc(CCNC(=O)c2cc3sccc3n2C)cc1OC	-27.4% (inactive)
CCOC(=O)Cn1c(-c2cccnc2Cl)nc2ccccc21	-7.78% (inactive)
CCCc1nc2c(c(=O)c3ccccc3n2C)c(=O)n1-c1cc(C)cc(C)c1	-30.9% (inactive)
COc1cc(NS(=O)(=O)c2ccc(NC(C)=O)cc2)cc(OC)c1	9.3% (inactive)
Cc1ccc(S(=O)(=O)N2[C@@H](c3cccc4ccccc34)C(C(=O)O)=C[C@H]2C(C)(C)C)cc1	-3.21% (inactive)
NS(=O)(=O)c1cccc(NC(=O)COC(=O)c2cc([N+](=O)[O-])ccc2N2CCCC2)c1	-7.78% (inactive)
CCCN(CC(=O)Nc1ccccc1OC)C(=O)CCC(=O)c1ccc(F)cc1	44.7% (active)
C#CCOCCOCCOCCNc1nc(N2CCN(C(=O)[C@H](CCC(=O)O)n3cc(CN)nn3)CC2)nc(N2CCN(C(=O)[C@H](CCC(=O)O)n3cc(CN)nn3)CC2)n1	-6.85% (inactive)
CCNC(=S)N1CCN(S(=O)(=O)c2ccc(Cl)s2)CC1	-8.33% (inactive)
COc1ccc(NC(=O)/C(Cl)=C(/Cl)S(=O)Cc2ccc(C)cc2)cn1 (stereo not given)	47.5% (active)
COc1ccc(/C=N/NC(=O)c2ccc3c(c2)OCCO3)c(OC)c1	-14.1% (inactive)
